# Entries with a potency or affinity are not part of this list. Values without a mark were called inactive.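 The calls were made as follows: active = Loss of cell signal with fitted half-effect dose at or below twice the top valid tested dose; inconclusive = Poor fit, or flat fit from -70 to -30 percent; inactive = Half-effect above limit, rising signal, or flat within 30 percent.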
# Assay: viability loss in HEK293T cells – cell-based, cherry-picks, cytotoxicity control for HIV Vif inhibitor project, dose response (AID 652208);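 also: 0% = median neutral control wells and -100% = median staurosporine control wells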
# Settings: CellTiter-Glo luminescence, 24 h; series mostly up to 26 µM; activity change, negative = cytotoxicity: at the top concentration
row,Structure (SMILES),"activity change, negative = cytotoxicity"
1,COc1cc(/C=C/C(=O)O)ccc1S(=O)(=O)N1CCCc2ccccc21,3.17%
2,Cc1nc(-c2ccc(O)c(O)c2)cs1,-6.88%
3,O=C(C1COc2ccccc2O1)N1CCN(Cc2ccc3c(c2)OCO3)CC1 (configuration not stated),-3.74%
4,CCOC(=O)C1CCCN(C(=O)c2cc(S(=O)(=O)N(C)C)ccc2N2CCCC2)C1 (configuration not stated),-14.7%
5,CCN1C(=O)NC(c2ccccc2)C1=O (configuration not stated),1.17%
6,O=C(CN(C(=O)c1csnn1)c1ccc(F)cc1)NCc1ccc2c(c1)OCO2,-5.58%
7,CCC1(CC)NC(=O)N(CC(=O)Nc2ccc(OCc3ccccc3)cc2)C1=O,-11.7%
8,CN1CCN(C(=S)c2ccc(OCC(=O)Nc3cccc(C(F)(F)F)c3)cc2)CC1,-12.2%
9,CCc1cccc2cc3c(N)c(C(=O)Nc4ccc(S(=O)(=O)N5CCCC5)cc4)sc3nc12,0.681%
10,COc1ccc(OCCN2CCC(C(=O)NC(c3ccccn3)c3ccccc3OC)CC2)cc1 (configuration not stated),1.92%
11,COc1ccc(S(=O)(=O)Nc2cc3c(C(C)=O)c(C)oc3c3ccccc23)cc1,-15.9%
12,COc1ccc(CNC(=O)Nc2cccs2)cc1OC,-1.77%
13,COc1ccc(OC)c(/C(O)=C/C(=O)C(=O)Nc2cc(C)ccc2OC)c1,-1.12%
14,COc1cccc(N2CCN(C(=O)c3ccc(CS(=O)c4ccc(C)cc4)o3)CC2)c1 (configuration not stated),-14.4%
15,N#CC(C(=O)NCCc1ccccc1)c1nc2ccccc2nc1N1CCOCC1 (configuration not stated),-10.5%
16,CCOc1ccc(S(=O)(=O)NCc2ccccn2)cc1NC(=O)c1ccccc1,-22.6%
17,COc1cc(C2C3=C(COC3=O)Oc3cc4c(cc32)OCO4)cc(OC)c1O (configuration not stated),-15.8%
18,Cc1cc(C)c(S(=O)(=O)N2CCN(S(=O)(=O)N3CCOCC3)CC2)c(C)c1,2.67%
19,COc1ccccc1Oc1coc2cc(OCC(N)=O)ccc2c1=O,8.29%

row,Structure (SMILES),"activity change, negative = cytotoxicity"
1,O=C(O)CCCCn1c(SCc2ccccc2Cl)nc2ccsc2c1=O,-2.34%
2,CC1Cc2ccccc2N1C(=O)COC(=O)c1ccccc1NCCO (configuration not stated),-1.22%
3,O=C(Nc1cccc(-c2cc3ccccc3oc2=O)c1)c1ccc(Br)o1,2.79%
4,Cc1c(NC(=O)c2cc3ccccc3oc2=O)c(=O)n(-c2ccccc2)n1C,6.31%
5,NC(=O)c1sc2nc(-c3ccccc3)ccc2c1N,16%
6,CN(C)C(=O)c1cc(Br)ccc1Cl,10.3%
7,Cc1ccc(N(C)S(=O)(=O)c2ccc(-c3ccc(=O)[nH]n3)s2)cc1C,-19.2%
8,COc1ccccc1C(C)NC(=O)Cc1ccsc1 (configuration not stated),5.66%
9,O=C(Nc1ccc2c(c1)nc1n2CCOC1)c1ccccc1,-17.4%
10,CC(C)(C)NC(=O)CN(Cc1ccc(F)cc1)C(=O)Cn1nnc(-c2ccc(F)cc2)n1,-0.485%
11,COc1ccc(CC(=O)Nc2ccc(-c3noc(-c4cc(OC)c(OC)c(OC)c4)n3)cc2)cc1,0.981%
12,COc1c(Br)cc(Br)cc1/C=C1/C(=O)N=C(N)N1C,-3.7%
13,CCn1c(/C=C/c2ccc(F)cc2)nc2ccccc2c1=O,-13.8%
14,CCN(CC)c1ccc2cc(-c3nnc(-c4ccccc4)o3)c(=O)oc2c1,-15.4%
15,CN(Cc1ccccc1)C(=O)CCC1CCN(C(=O)c2ccco2)CC1,-3.47%
16,COc1ccc(OC)c(NC(=O)c2cc3ccccc3cc2OC)c1,-7.06%
17,COc1ccc(CN(CC(=O)NC2CCCC2)C(=O)CN2C(=O)COc3ccccc32)cc1,3.38%
18,O=S(=O)(Nn1cnnc1)c1ccccc1,6.03%

# Source: PubChem BioAssay AID652208 (Broad Institute, 2013)
